Earlier results on 33 molecules are cited in PubChem BioAssay AID977608.

This data set can be described thus: protein-ligand inhibition affinities from structures – PDB-derived complexes (AID 977608).

Screen size: about 4,300 compounds; about 4,300 (100%) were called active. Cut-off not given; nearly all actives show IC50 up to about 1400 µM. So high a share suggests a set chosen from earlier hits. Some of the results follow. Where a SMILES comes first, the peptide text is derived from it. [ ]: non-standard residue; d: D form. The star is where a group is joined. Thr(P(OH)3+) = C[C@@H](O[P+](O)(O)O)[C@H](N)C(=O)O; Pentanoyl(5-cHex) = O=C(CCCCC1CCCCC1)*; Ahx = NCCCCCC(=O)O

With `O=C(C[P+](O)(O)O)OC1[C@@H](O[P+](O)(O)O)[C@H](O[P+](O)(O)O)C(OCc2ccccc2)[C@H](O[P+](O)(O)O)[C@H]1O[P+](O)(O)O` (stereo not given in full), the IC50 (literature IC50, protein: Inositol hexakisphosphate and diphosphoinositol-pentakisphosphate kinase 2 PPIP5K2, PDB entry 4nzn) was 420 nM (active).

Regarding `O=C(C[P+](O)(O)O)OC1[C@@H](O[P+](O)(O)O)[C@H](O[P+](O)(O)O)C(O[P+](O)(O)O)[C@H](O[P+](O)(O)O)[C@H]1O[P+](O)(O)O` (stereo not given in full), where the note is “literature IC50, protein: Inositol hexakisphosphate and diphosphoinositol-pentakisphosphate kinase 2 PPIP5K2, PDB entry 4nzm”, the IC50 is 140 nM (active).

For the molecule `CCCCCCNCC([P+](O)(O)O)[P+](O)(O)O`, the IC50 (literature IC50, protein: Farnesyl pyrophosphate synthase, PDB entry 4e1e) is 490 nM (active).

On to `CCCCCNCC([P+](O)(O)O)[P+](O)(O)O`, for which the IC50 (literature IC50, protein: Farnesyl pyrophosphate synthase, PDB entry 4dwb) was 1840 nM (active).

Consider `CCCNCC([P+](O)(O)O)[P+](O)(O)O`, for which, where the note is “literature IC50, protein: Farnesyl pyrophosphate synthase, PDB entry 4dxj”, the IC50 was 38 nM (active).

With `CCCCCCCNCC([P+](O)(O)O)[P+](O)(O)O`, the IC50 (literature IC50, protein: Farnesyl pyrophosphate synthase, PDB entry 4dwg) is 58 nM (active).

As to `CC(=O)N[C@H]1[C@@H](O[P+](O)(O)O[P+](O)(O)OC[C@H]2O[C@@H](n3ccc(=O)[nH]c3=O)[C@H](O)[C@@H]2O)O[C@H](CO)[C@@H](O)[C@@H]1O[C@H](C)C(=O)N[C@@H](C)C(=O)N[C@H](CCC(=O)N[C@@H](CSCCc1cn([C@@H]2[C@H](O)[C@@H](CO[P+](O)(O)O[C@H]3[C@@H](O)[C@H](n4ccc(N)nc4=O)O[C@@H]3CO[P+](O)(O)O[C@H]3[C@@H](O)[C@H](n4ccc(N)nc4=O)O[C@@H]3COP(O)O)O[C@H]2n2cnc3c(N)ncnc32)nn1)C(=O)N[C@H](C)C(=O)N[C@H](C)C(=O)O)C(=O)O`, where the note is “literature IC50, protein: FemX, PDB entry 4ii9”, the IC50 was 930 nM (active).

Regarding `CN(Cc1cnc2c(n1)C(N)NC(N)N2)c1ccc(C(=O)N[C@@H](CCC(=O)O)C(=O)O)cc1` (stereo not given in full), the IC50 (literature IC50, protein: Lactobacillus casei dihydrofolate reductase, PDB entry 1ao8) was 6 nM (active).

For `NCC[C@H](C1CC=CC1)n1cc(-c2ncnc3[nH]ccc23)cn1`, the IC50 (literature IC50, protein: Proto-oncogene tyrosine-protein kinase Src, PDB entry 4u5j) was 2930 nM (active).

For `O=CC[C@@H](NC(=O)Oc1ccccc1)c1ccccc1`, the IC50 by setting is: (literature IC50, protein: RHOMBOID PROTEASE GLPG, PDB entry 3zmi) 1120 nM (active); (literature IC50, protein: RHOMBOID PROTEASE GLPG, PDB entry 3zot) 1120 nM (active).

As to `O=CC[C@@H](NC(=O)OC1CCCC1)c1ccccc1`, where the note is “literature IC50, protein: RHOMBOID PROTEASE GLPG, PDB entry 3zmh”, the IC50 was 5270 nM (active).

As to `CC(C)COC(=O)N[C@H](CC=O)c1ccccc1`, the IC50 (literature IC50, protein: RHOMBOID PROTEASE GLPG, PDB entry 3zmj) is 11700 nM (active).

Consider `CSCC[C@H](NC(=O)[C@@H](NC(=O)[C@H](CO)NC(=O)[C@H](Cc1cnc[nH]1)NC(=O)[C@H](CC(C)C)NC(=O)[C@@H]1CCCN1C(=O)CCCCCNC(=O)CCCCC1CCCCC1)[C@@H](C)O[P+](O)(O)O)C(N)=O` ({Pentanoyl(5-cHex)-Ahx}-PLHS[Thr(P(OH)3+)]M-NH2), for which the IC50 (literature IC50, protein: Serine/threonine-protein kinase PLK1, PDB entry 4lkm) was 460 nM (active).

As to `CSCC[C@H](NC(=O)[C@@H](NC(=O)[C@H](CO)NC(=O)[C@H](Cc1cnc[nH]1)NC(=O)[C@H](CC(C)C)NC(=O)[C@@H]1CCCN1C(=O)CC12CC3CC(CC(C3)C1)C2)[C@@H](C)O[P+](O)(O)O)C(N)=O` (HELM PEPTIDE1{[O=C(CC12CC3CC(CC(C3)C1)C2)[*:2]].P.L.H.S.[C[C@@H](O[P+](O)(O)O)[C@H](N[*:1])C(=O)[*:2]].M.[am]}$$$$V2.0), the IC50 (literature IC50, protein: Serine/threonine-protein kinase PLK1, PDB entry 4lkl) was 820 nM (active).

For the molecule `Cc1[nH]c2ccccc2c1CCNC(=O)c1ccccc1F`, under “literature IC50, protein: Arp2/3 complex, PDB entry 3ukr”, the IC50 was 12000 nM (active).

In the case of `NC1CCC(Nc2nccc(-c3cccnc3Oc3ccc(NS(=O)(=O)c4ccccc4)c4ccccc34)n2)CC1` (stereo not given), under “literature IC50, protein: Mitogen-activated protein kinase 10 JNK3, PDB entry 4u79”, the IC50 is 400 nM (active).

Consider `O=C(COc1ccccc1[P+](O)(O)O)Nc1cc(Cl)cc(Cl)c1`, for which the IC50 (literature IC50, protein: 14-3-3 protein sigma, PDB entry 4dhs) is 16000 nM (active).

Consider `COc1cccc(NC(=O)COc2ccccc2[P+](O)(O)O)c1`, for which, where the note is “literature IC50, protein: 14-3-3 protein sigma, PDB entry 4dho”, the IC50 is 118000 nM (active).

Turning to `O=C(COc1ccccc1[P+](O)(O)O)Nc1cccc(Cl)c1`, where the note is “literature IC50, protein: 14-3-3 protein sigma, PDB entry 4dhq”, the concentration for half-maximal inhibition (IC50) was 32000 nM (active).

With `COc1ccc(OC)c(NC(=O)COc2ccccc2[P+](O)(O)O)c1`, the IC50 (literature IC50, protein: 14-3-3 protein sigma, PDB entry 3t0m) was 116000 nM (active).

In the case of `O=C(COc1ccccc1[P+](O)(O)O)Nc1cccc(C(F)(F)F)c1`, where the note is “literature IC50, protein: 14-3-3 protein sigma, PDB entry 4dhm”, the IC50 was 165000 nM (active).

Turning to `NC1=N[C@@]2(c3cc(NC(=O)c4ccc(F)cn4)ccc3F)COC[C@H]2CS1`, where the note is “literature IC50, protein: Beta-secretase 1 BACE1, PDB entry 4x7i”, the IC50 is 20.3 nM (active).

With `Cc1nc(-c2ccccn2)nc(N[C@H](Cc2ccccc2)C(N)=O)c1Cl`, where the note is “literature IC50, protein: Methionine aminopeptidase 1, PDB entry 4iku”, the IC50 was 1790 nM (active).

On to `CCC(C)(C)c1nn(CCO)c2c1NC(c1ccc(-n3ccnc3C)cc1)CNC2=O` (stereo not given), for which, for the setting “literature IC50, protein: cGMP-dependent 3',5'-cyclic phosphodiesterase, PDB entry 4jib”, the IC50 was 45 nM (active).

As to `CC(C)C[C@H](NC(=O)OCc1ccccc1)C(=O)N[C@H](CO)C[C@@H]1CCNC1=O`, the IC50 by setting is: (literature IC50, protein: 3C-like proteinase, PDB entry 4f49) 820 nM (active); (literature IC50, protein: Genome polyprotein, PDB entry 4dcd) 1770 nM (active).

Take `COC(=O)N[C@@H](CC(C)C)C(=O)N[C@H](CO)C[C@@H]1CCNC1=O`: for the setting “literature IC50, protein: 3C-like protease, PDB entry 3ur9”, the IC50 was 490 nM (active).

For `CC(C)C[C@H](NC(=O)OCc1ccccc1)C(=O)N[C@@H](CC(C)C)C(=O)N[C@@H](CC(C)C)[C@@H](O)[C@H](C)CO`, under “literature IC50, protein: Proteasome subunit alpha CP, PDB entry 4no9”, the IC50 was 15 nM (active).

As to `CC[C@H](C)[C@H](CO)[C@@H](O)C(=O)N[C@H]1C[C@H]1C[C@@H](CCc1ccccc1)NC(=O)[C@H](C)NC(=O)OCc1ccccc1`, the IC50 (literature IC50, protein: Proteasome, PDB entry 4j70) is 5700 nM (active).

As for `c1cc2cnc3ccsc3c2cn1`, the IC50 (literature IC50, protein: DUAL SPECIFICITY PROTEIN KINASE TTK, PDB entry 4bi1) was 69100 nM (active).

As to `c1cc2cnc3sccc3c2cn1`, the IC50 (literature IC50, protein: DUAL SPECIFICITY PROTEIN KINASE TTK, PDB entry 4bhz) is 53500 nM (active).

Consider `c1cc2c(cn1)cnc1sccc12`, for which the IC50 (literature IC50, protein: DUAL SPECIFICITY PROTEIN KINASE TTK, PDB entry 4bi2) was 94100 nM (active).

In the case of `Cc1cccc2c1CCN(C(=O)[C@@H]1CCCC[C@@H]1C(=O)O)[C@@H]2CN1Cc2ccccc2C1=O`, the IC50 (literature IC50, protein: Kelch-like ECH-associated protein 1, keap1 kelch domain, PDB entry 4l7d) is 750 nM (active).

`O=C(O)[C@H]1CCCC[C@H]1C(=O)N1CCc2ccccc2[C@H]1CN1Cc2ccccc2C1=O`: for the setting “literature IC50, protein: Kelch-like ECH-associated protein 1, keap1 kelch domain, PDB entry 4n1b”, the IC50 was 1100 nM (active).

A word on the IC50: it is the midpoint of a concentration-inhibition curve.
